TrxR1 substrate – is turned over as a substrate by rat TrxR1; O89049; purified TrxR1 substrate turnover, NADPH consumption readout; Potency, µM (highest dose often 114 µM), without a hit: at the highest dose activity change, negative = substrate turnover; actives 0.01% (n = 390,000); AID 588456; note: potency is the fitted concentration of half-maximal effect; % is set by controls: 0 for no effect and ±100 for the full control effect; nearly all actives have a fitted effect of over 50% in size
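Rat TrxR1, dispensed at 90 nM, was prereduced with 400 uM NADPH (final) for 5 min at ~22 deg C, then incubated with compound 15 min before 400 uM selenite. A first-read NADPH fluorescence drop versus no-compound background flagged substrates.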
Vif-A3G inh – Vif-A3G binding inhibition; HeLa A3G-eYFP + Vif (tagged APOBEC3G with the HIV-1 protein that degrades it), YFP fluorescence, overnight; Potency, µM (top dose mostly 46.1 µM), without a hit: at the highest dose activity, negative = active, actives largely listed as inhibitors; actives 0.076% (n = 410,000); AID 602310; note: potency is the fitted concentration of half-maximal effect; % is set by controls: 0 for no effect and ±100 for the full control effect; nearly all actives have a fitted effect of over 60% in size
Target sequence (Q9HC16 whole entry, looked up): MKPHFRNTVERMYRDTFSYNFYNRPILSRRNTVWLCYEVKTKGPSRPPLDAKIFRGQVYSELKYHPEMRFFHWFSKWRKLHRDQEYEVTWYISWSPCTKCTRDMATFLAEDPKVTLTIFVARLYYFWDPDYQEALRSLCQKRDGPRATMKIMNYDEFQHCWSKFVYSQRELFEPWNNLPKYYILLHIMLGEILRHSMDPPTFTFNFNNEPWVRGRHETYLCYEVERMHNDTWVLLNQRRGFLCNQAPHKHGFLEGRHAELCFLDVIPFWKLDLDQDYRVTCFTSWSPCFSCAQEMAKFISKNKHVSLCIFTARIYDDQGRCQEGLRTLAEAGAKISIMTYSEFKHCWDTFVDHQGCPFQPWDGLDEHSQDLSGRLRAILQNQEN
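HeLa cells stably expressing Vif and C-terminally eYFP-tagged A3G, seeded overnight at 37 deg C, then exposed to compound by pintool overnight at 37 deg C. Rise in yellow fluorescence (Ex 488/Em 500-530, Acumen) marks blocked Vif-driven A3G degradation.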
Vif-A3F inh – blocks the Vif interaction with APOBEC3F; Potency, µM (highest dose often 46.1 µM), for the others: at the top dose activity, negative = active; actives 0.2% (n = 390,000); HeLa A3F-eYFP + Vif (tagged APOBEC3F with the HIV-1 protein that degrades it), YFP fluorescence increase; note: potency is the fitted concentration of half-maximal effect; % of control where 0% means no effect; nearly all actives have a fitted effect of over 65% in size
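Fluorescence increase (Ex 488/Em 500-530) after overnight compound treatment at 37 deg C flags inhibition of Vif-driven A3F-eYFP loss in stable HeLa A3F-eYFP/Vif cells seeded overnight beforehand.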
VDR inhibitor – blocks the human vitamin D receptor; VDR-SRC2-3 peptide fluorescence polarization, 2 h; Potency, µM, for the others: max response, negative = inhibition, usual class: inhibitors; actives 0.93% (n = 400,000); note: potency is the fitted concentration of half-maximal effect; % is set by controls: 0 for no effect and ±100 for the full control effect
Target sequence (P11473 whole entry, looked up): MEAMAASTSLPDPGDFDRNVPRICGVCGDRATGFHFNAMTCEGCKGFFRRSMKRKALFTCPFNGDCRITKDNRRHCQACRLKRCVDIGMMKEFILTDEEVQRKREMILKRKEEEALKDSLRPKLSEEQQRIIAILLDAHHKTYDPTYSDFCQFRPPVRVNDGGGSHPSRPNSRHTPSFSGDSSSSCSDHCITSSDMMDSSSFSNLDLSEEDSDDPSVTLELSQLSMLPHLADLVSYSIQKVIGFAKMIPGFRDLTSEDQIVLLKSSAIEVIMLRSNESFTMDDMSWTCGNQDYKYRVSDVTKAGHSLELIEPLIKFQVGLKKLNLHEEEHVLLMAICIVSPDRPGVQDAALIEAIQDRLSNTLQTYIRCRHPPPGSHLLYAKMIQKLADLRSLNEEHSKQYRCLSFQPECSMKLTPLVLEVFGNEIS
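VDR–SRC2-3 interaction, FP format. Cmpds 23 nl via pintool, brief spin, 2 h ambient incubation.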
TrxR1 inh – rat TrxR1 inhibition; AID 588453; Potency, µM (highest dose often 114 µM), inactives show at the highest dose activity change, negative = inhibition, hits mostly inhibitors; recombinant rTrxR1, NADPH fluorescence consumption, selenite substrate; actives 1% (n = 390,000); O89049; note: potency is the fitted concentration of half-maximal effect; % is set by controls: 0 for no effect and ±100 for the full control effect; nearly all actives have a fitted effect of over 65% in size
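Rat TrxR1 (90 nM in the dispensed reagent) was pre-reduced with 400 uM NADPH for 5 min at room temperature, then incubated with compound for 15 min. After 400 uM selenite was added, NADPH fluorescence (Ex 340/Em 450 nm) was followed for 8 min.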
USP1-UAF1 confirm – blocks human USP1/UAF1 cleavage of Ub-Rhodamine. AID 540327. Potency, µM (titrated, usually from 114 µM), inactives show top-dose activity change, negative = inhibition, actives largely listed as inhibitors. Ub-Rhodamine cleavage, fluorescence kinetic read. actives 50% (n = 50). shares compounds with VDR inhibitor
VDR confirm – confirmation of human vitamin D receptor inhibitors; actives 89% (n = 840); shares compounds with VDR inhibitor; VDR-coactivator inhibition assay, qHTS confirmation; Potency, µM, hits mostly inhibitors; note: potency is the fitted concentration of half-maximal effect
VDR FP – VDR (human) coactivator binding inhibition, fluorescein polarization | shares compounds with VDR inhibitor | VDR-coactivator binding, fluorescein fluorescence polarization | Potency, µM (doses to about 57.1 µM), for the others: at the highest dose activity change, negative = inhibition, hits mostly inhibitors | actives 48% (n = 840) | AID 602200; note: potency is the fitted concentration of half-maximal effect
VDR bla – confirmation of human vitamin D receptor inhibitors in reporter cells; shares compounds with VDR inhibitor; VDR beta-lactamase reporter cells, FRET ratio; cells co-treated with VDR agonist LG190178; Potency, µM (titrated, usually from 46.1 µM), for the others: at the highest dose activity change, negative = inhibition, hits mostly inhibitors; actives 23% (n = 840); AID 602202; note: potency is the fitted concentration of half-maximal effect; % is set by controls: 0 for no effect and ±100 for the full control effect
VDR viability – cell toxicity, VDR inhibitor hit counter-screen; cytotoxicity counter-screen, cell viability, qHTS; shares compounds with VDR inhibitor; actives 18% (n = 840); AID 602204; Potency, µM (top dose mostly 48.3 µM), without a hit: at the highest dose activity change, negative = cytotoxicity, most hits filed as cytotoxic;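 note: potency is the fitted concentration of half-maximal effect; plate controls were DMSO for no effect and high-concentration cycloheximide for full effect; nearly all actives have a fitted effect of over 75% in size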
An asterisk follows results filed as active; ? = inconclusive; . = no result shown; [ ] = another dose, or the depositor's remark. An excerpt weighted towards active compounds, which were near 1.8% of everything screened. Calls come from the whole dose curve; as a rule, active = well fitted curve in the direction sought with a large enough effect; inconclusive = small, poorly fitted or top-dose-only effect, or another doubt; inactive = no such curve, though single readings can be large; an effect the other way counts as inactive or inconclusive.

SMILES | TrxR1 substrate | Vif-A3G inh | Vif-A3F inh | VDR inhibitor | TrxR1 inh | VDR confirm | VDR FP | VDR bla | VDR viability | others
CC(=O)C1=C(c2ccc(Br)cc2)C(=O)c2ccccc2C1=O | -25% | -11% | -15% | 25µM* | 19% | 5* | 7.9µM* | 2.9µM* | 8.4µM*
CC(C)(C)n1ncc2c(=O)n(Cc3cccc(Cl)c3Cl)cnc21 | -6% | 2% | . | . | 3% | . | . | . | .
COc1cccc(-n2cc(C(=O)Nc3ccccc3C(N)=O)c3ccccc3c2=O)c1 | 2% | 0% | 3% | -6% | 16% | . | . | . | .
CC1=NNC(=O)/C1=C\c1cn(-c2ccccc2)nc1-c1ccccc1 | -3% | -12% | -2% | ? | ? | 3.2* | 3.2µM* | 23µM* | 19µM*
O=C(O)/C=C/c1ccc2ccccc2c1 | 126% | -3% | . | . | 22% | . | . | . | .
CCCCCCCCNS(=O)(=O)CCNCCCC | -5% | 0% | -4% | -1% | -15% | . | . | . | .
O=C(Nc1ccc2ccccc2c1)c1nc(S(=O)(=O)Cc2ccccc2F)ncc1Cl | -5% | -15% | . | . | 10µM* | 3.5* | 3.5µM* | 18µM* | 19µM*
O=C1Nc2ccc(I)cc2/C1=C/c1cc(Br)c(O)c(Br)c1 | 1%[57.1 µM] | . | . | 25µM* | ? | . | . | . | . | USP1-UAF1 confirm=74µM*
O=C(CSc1ccc(-c2ccco2)nn1)N1CCCCC1 | 7%[57.1 µM] | -3% | -2% | -20% | -66% | . | . | . | .
COC1=C(OC)C(=O)c2ccccc2C1=O | 24%[57.1 µM] | . | . | 35µM* | 12%[57.1 µM] | . | . | . | . | USP1-UAF1 confirm=30µM*
COC(=O)C1CCN(c2cc(Cl)nc(N)n2)CC1 | -4%[57.1 µM] | -4% | 3% | -4% | 17%[57.1 µM] | . | . | . | .
Cc1cccc(C(=O)Oc2csc(=S)n2C(=O)c2cccc(C)c2)c1 | -18% | -1% | -24% | ? | ? | 8.9* | 2.8µM* | 4% | 3%
CC(=O)N(C(C)=O)N1C(=O)C2C3c4ccccc4C(c4ccccc43)C2C1=O (centres undefined) | 5% | 1% | -6% | 35µM* | ? | 30* | ? | 33% | 1%
O=S(=O)(Nc1cc2nc3ccccc3nc2n1Cc1ccccc1)c1ccc(Cl)cc1 | ? | ? | ? | 40µM* | -8% | 30* | 33% | ? | ?
COc1cccc(NC(=S)NC(=O)c2cncc(Br)c2)c1 | -9% | 1% | ? | -18% | ? | . | . | . | .
O=S(=O)(/N=C(\Sc1ccccc1)c1ccccc1)c1ccc(Cl)cc1 | 4% | -2% | 0% | 79µM* | ? | 12* | ? | 27% | ?
COc1cc(/C=C/C(=O)c2cccc([N+](=O)[O-])c2)cc(OC)c1OC | -15% | ? | 2% | ? | ? | 2.2* | 2.5µM* | ? | ?
CC1(C)C(=O)NC2=C1C(=O)C(=O)c1ccccc12 | . | . | . | 45µM* | . | . | . | . | . | USP1-UAF1 confirm=0.83µM*
O=S1OC(c2ccccc2)c2cc(Cl)ccc21 (centres undefined) | -5% | -3% | ? | 22µM* | 30% | 3.2* | 3.5µM* | 3% | 22%
CN(CCOC(=O)c1cccc(Br)c1)C(C)(C)C | 18% | 1% | . | -13% | 10%[2.29 µM] | . | . | . | .
Cc1ccccc1N1C(=O)c2sc3nc4c(c(=O)n3c2C1=O)CCC4 | -9% | 0% | -23% | ? | 8.9µM* | 20* | 25µM* | ? | 0%
c1cnc2[nH]ccc2c1 | 6% | -3% | . | . | 23% | . | . | . | .
CCN(CC)CCOC(=O)c1ccc(NC(=O)/C=C/c2cccs2)cc1 | -11% | 1% | 7% | 1% | ? | . | . | . | .
CCN(CC(=O)Nc1cc(Cl)ccc1C)C(=O)COc1ccccc1F | -3% | -1% | 8% | -17% | 15%[57.1 µM] | . | . | . | .
Cc1ccc(C(c2sc3nc(-c4ccco4)nn3c2O)N2CCC3(CC2)OCCO3)cc1 (centres undefined) | 1%[57.1 µM] | -4% | 0% | 12% | 8%[57.1 µM] | . | . | . | .
SMILES | TrxR1 substrate | Vif-A3G inh | Vif-A3F inh | VDR inhibitor | TrxR1 inh | VDR confirm | VDR FP | VDR bla | VDR viability | others
COc1cc(/C=C/C(=O)Nc2nnc(CC(C)(C)C)s2)cc(OC)c1OC | 43%[57.1 µM] | 0% | 0% | 79µM* | -15%[57.1 µM] | 21* | 14µM* | 26% | 11%
Cc1ccc(NC(=O)CCCn2c(=O)c3cccn3c3cccnc32)cc1C | 8% | 1% | -1% | 8% | 15% | . | . | . | .
CN(C)c1ccc(/C=C/c2cc(Cl)nc3ccccc23)cc1 | 2% | -4% | . | . | 31% | . | . | . | .
CC(I)CCC(C)[n+]1cccc(I)c1 (centres undefined) | -3% | 4% | . | . | 4% | . | . | . | .
COc1ccc(-c2nn3c(-c4cc(-c5ccccc5)n[nH]4)nnc3s2)cc1OC | -4% | -1% | . | -9% | 0% | . | . | . | .
O=C1/C(=C/c2cccc([N+](=O)[O-])c2)CCc2ccccc21 | -15% | -25% | 6% | ? | -17% | 13* | 25µM* | ? | ?
Cc1nnc(NC(=O)c2nc(S(=O)(=O)Cc3ccccc3)ncc2Cl)s1 | -1% | ? | 11% | ? | 13µM* | 16* | 13µM* | 2.3µM* | 4.2µM*
O=C(CN1C(=O)COc2ccc(S(=O)(=O)N3CCCCCC3)cc21)Nc1cccc(Cl)c1 | 0% | 2% | 4% | -1% | 27% | . | . | . | .
CC[C@H](C)[C@H](NC(=O)[C@H](CC(=O)O)NC(=O)[C@H](CC(C)C)NC(=O)[C@H](Cc1cnc[nH]1)NC(=O)[C@H](C)NC(=O)[C@H](Cc1ccccc1)NC(=O)[C@H](Cc1ccc(O)cc1)NC(=O)[C@@H](NC(=O)[C@H](C)NC(=O)[C@H](CCC(=O)O)NC(=O)[C@H](CCCCN)NC(=O)[C@H](CC(=O)O)NC(=O)[C@H](CCSC)NC(=O)[C@H](CC(C)C)NC(C)=O)C(C)C)C(=O)N[C@H](C(=O)N[C@@H](Cc1c[nH]c2ccccc12)C(=O)O)[C@@H](C)CC | . | . | . | -5% | . | . | . | . | .
